According to PubChem BioAssay (NCI):
This is part of a sample that, as a whole, favours compounds with a hit. Of some 83,000 tested, about 20% had one in any assay.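 The test compound was applied at a single concentration to cells in 96-well plates for 48 hours, and percent growth was recorded.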 Unmarked numbers belong to inactive results. Active and inactive are the calls of the source.

System: SK-MEL-5 melanoma
Assay: NCI-60 one-dose screen, 48 h (100 = growth as untreated, 0 = no growth, -100 = all killed)
Settings: 10 µM unless noted
Experimental: Growth inhibition of the SK-MEL-5 human tumor cell line is measured as a screen for anti-cancer activity. Cells are grown in 96 well plates and exposed to the test compound for 48 hours. Compounds are tested at a single concentration, which is 10^-5 M for most compounds. The reported endpoint is percent growth (GI% or GIPRCNT), where numbers from 0 - 100% represent growth inhibition, and numbers from -100% - 0 represent cell death. For example, a value of 40 represents 60% growth inhibition. A value of 0 means no net growth occurred over the course of the experiment. A value of -40 indicates 40% of cells at the beginning of the experiment died by the end of the experiment. A value of -100 means all cells are dead at the end of the experiment.
NCI-60 Human Tumor Cell Lines Screen was performed using the standard one-dose NCI protocol, which is described in more detail at https://dtp.cancer.gov/discovery_development/nci-60/default.htm.
Compounds with GIPRCNT values below 10 were considered active. Activity score was based on GIPRCNT using the following formula: […]
Score is 0 for GIPRCNT values of 100 or above, 50 for GIPRCNT values of 0, and 100 for GIPRCNT values of -100.

| Structure (SMILES) | growth |
| --- | --- |
| CC(=O)NCCCS(=O)(=O)O | 120% |
| COc1cc2nc(-c3ccc(C(F)(F)F)cc3)cc(OCCCN3CCCCC3)c2cc1OC | 15.5% |
| O=C(CN1CCOCC1)Nc1ccc2ncnc(Nc3ccc(Oc4cccc(F)c4)c(Cl)c3)c2c1 | 68.5% |
| COc1ccc(C(=O)c2cc3c(N)c(C(=O)Nc4ccc(Cl)cc4)sc3nc2C)cc1 | 85.2% |
| CCN1C(=O)N(CC)C2C1NN=c1s/c(=C3\C(=O)Nc4ccccc43)c(=O)n12 (stereo not given) | 19.5% |
| COc1ccc(-c2nc(N/N=C/c3cccc(Br)c3)nc(N3CCOCC3)c2C#N)cc1 | 72% |
| CCCCCCN(C)Cc1ccc(OCCOc2ccc(CN(C)CCCCCC)cc2)cc1 | -99.7% (active) |
| COc1cc(NCCCN(CC(C)C)C2CCCC2)c2ncccc2c1 | 72.2% |
| O=C(N/N=C/c1ccc(F)cc1)c1ccccc1Nc1cccc(C(F)(F)F)c1 | 109% |
| Cc1ccc(-c2csc(/N=C3\C(=O)Nc4ccccc43)n2)cc1 | -20.2% (active) |
| C=C1C(=O)O[C@H]2[C@H]1CC/C(CNC(=O)/C=C/c1ccc(Br)cc1)=C\CC[C@@]1(C)O[C@@H]21 | 28.7% |
| COc1ccc(C2CC(c3cccc(Nc4ccncc4)c3)=NN2c2ccc(Cl)cc2)cc1 (stereo not given) | 61.3% |
| Fc1ccc(C2CC(c3cccc(Nc4ccncc4)c3)=NN2c2cc(Cl)cc(Cl)c2)cc1 (stereo not given) | 84.7% |
| COC(=O)C1=C(C(=O)ONCCN(C)C)C2C=CC1(C(Cc1ccccc1)Nc1ccc(F)cc1)O2 (stereo not given) | 105% |
| COc1cc(C2CC(c3cccc(Nc4ccncc4)c3)=NN2C(C)=O)cc(OC)c1OC (stereo not given) | 89.9% |
| COc1cc(C(=O)/C=C/c2c(C)n([O-])c3ccc(Cl)cc3[n+]2=O)cc(OC)c1OC | 89.4% |
| O=C1c2ccccc2C(=O)c2c(NCCN=Cc3ccccc3O)cccc21 | 61.9% |
| O=C(O)c1cn(C2CC2)c2cc(N3CCN(C(=O)C[n+]4cccc5ccccc54)CC3)c(F)cc2c1=O | 94.6% |
| N#CC1=C(N)Oc2c(ccc3ccccc23)C1c1ccc([N+](=O)[O-])cc1 (stereo not given) | 86% |
| Nc1nc(N)nc(NCc2ccccc2)n1 | 103% |

| Structure (SMILES) | growth |
| --- | --- |
| C[C@@H]1CN(Cc2ccc(/C=C/c3n[nH]c4ccc5nc(-c6cn[nH]c6C(F)(F)F)c6c(c5c34)CCCC6)cc2)C[C@H](C)O1 | 40.3% |
| CCCCCCOc1ccc(/C=N/Nc2cc(C)nc3ccc(Br)cc23)cc1 | 47.3% |
| O=S(=O)(NCCNc1nccc(-c2c(-c3ccc(F)c(O)c3)nc3sccn23)n1)c1ccccc1 | 58.1% |
| c1ccc(Cn2nc3c(c2-c2ccccc2)-c2oncc2CC3)cc1 | 84.8% |
| O=C(N/N=C/c1cccnc1)c1ccccc1Nc1cccc(C(F)(F)F)c1 | 74.3% |
| O=c1[nH]c(=O)[nH]c(=S)[nH]1 | 102% |
| CCCCCCOc1ccc(C(=N)N(CCCC)CCCC)c2ccccc12 | -99.3% (active) |
| CCCCCCCCCCCCCCCC(=O)OC[C@@]1(O)C[C@@]23CC[C@@H]4C(C)(C)[C@H](O)CC[C@@]4(C)[C@@H]2CC[C@H]1C3 | 102% |
| CCOC(=O)Oc1c(OC)cc(C(=O)O[C@@H]2C[C@@H]3CN4CCc5c([nH]c6cc(OC)ccc56)[C@H]4C[C@@H]3[C@H](C(=O)OC)[C@H]2OC)cc1OC | 86.1% |
| N#CSCC1CC(O)(c2ccccc2)C(c2ccccc2)C(c2ccc(F)cc2)O1 (stereo not given) | 57.3% |
| COc1ccc(-c2ncc(-c3ccccc3)[nH]2)cc1OC | 106% |
| Clc1cc(Cl)cc(N2N=C(c3cccc(Nc4ccncc4)c3)CC2c2ccc3c(c2)OCO3)c1 (stereo not given) | 58.9% |
| CN1CCN(C(=O)OCc2nc3c(N4CCOCC4)nc(-c4ccccc4)nc3n2C)CC1 | -96.7% (active) |
| NC(=O)c1cccc(-c2ccccc2N2CCCCC2)c1 | 100% |
| C[C@H]1[C@H](C)CC[C@]2(CO)CC[C@]3(C)C(=CC[C@@H]4[C@@]5(C)CCCNC(C)(C)[C@@H]5CC[C@]43C)[C@H]12 | 22.5% |
| CCC(C)N(CCNc1cc(OC)cc2cccnc12)CCC(C)C (stereo not given) | 95.2% |
| CCNNC(=O)[C@@H]1[C@H](c2cc(OC)c(OC)c(OC)c2)c2cc3c(cc2[C@H](O)[C@H]1CO)OCO3 | -38.8% (active) |
| O=C1NC(=S)NC(=O)C1=Cc1cn(Cc2ccccn2)c2ccccc12 | 73.6% |
| CCN(CC)CCSCCCNc1c(C)cnc2cc(Cl)ccc12 | 75.3% |
| COc1cc(C2CC(c3cccc(Nc4ccncc4)c3)=NN2c2ccc(Cl)cc2)cc(OC)c1OC (stereo not given) | -50.7% (active) |
